# From PubChem
# Only some compounds are listed: those with a hit (about 7.3% of all), similar ones and a draw of the others.
# FLuc counter: qHTS profiling assay for firefly luciferase inhibitor/activator using purifed enzyme and Km concentrations of substrates (counterscreen for miR-21 project) | Luciferin 4-monooxygenase (Photinus pyralis), P08659 | purified FLuc, Km substrates, luminescence inhibition | Potency, µM (highest dose often 57.5 µM), hits mostly inhibitors | actives 6.9% (n = 360,000); further: nearly all actives have a fitted effect of over 55% in size
# Target sequence (P08659 whole entry, looked up): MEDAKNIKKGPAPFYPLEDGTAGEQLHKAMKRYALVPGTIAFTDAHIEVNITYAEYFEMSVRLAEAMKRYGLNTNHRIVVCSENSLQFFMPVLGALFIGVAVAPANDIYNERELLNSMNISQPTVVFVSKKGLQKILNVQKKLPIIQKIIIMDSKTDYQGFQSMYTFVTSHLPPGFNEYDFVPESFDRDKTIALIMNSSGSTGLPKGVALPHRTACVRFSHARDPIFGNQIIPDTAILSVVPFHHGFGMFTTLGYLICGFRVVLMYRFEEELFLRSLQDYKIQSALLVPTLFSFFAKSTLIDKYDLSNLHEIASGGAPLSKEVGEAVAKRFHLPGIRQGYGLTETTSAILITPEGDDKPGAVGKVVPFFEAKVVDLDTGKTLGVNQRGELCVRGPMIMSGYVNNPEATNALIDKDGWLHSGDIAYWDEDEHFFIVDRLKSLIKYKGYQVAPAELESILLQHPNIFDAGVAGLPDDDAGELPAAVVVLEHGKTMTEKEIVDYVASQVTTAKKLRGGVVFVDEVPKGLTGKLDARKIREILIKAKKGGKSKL
#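 Purified P. pyralis luciferase (10nM final) with 10uM D-luciferin and 10uM ATP (Km levels) in 50mM Tris acetate pH 7.5, 10mM Mg acetate, 0.01% Tween-20, 0.05% BSA; qHTS 6-point titration, ~60 µM downward; luminescence read.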
# SMN2 splice up: qHTS Assay for Enhancers of SMN2 Splice Variant Expression | HEK293 SMN2-luciferase splicing reporter, luminescence, 30-36 h | Potency, µM (titrated, usually from 46.1 µM), actives largely listed as activators | actives 2.8% (n = 210,000) | AID 1458, 2008; further: nearly all actives have a fitted effect of over 55% in size
#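 HEK293 cells carry an SMN2 […]–luciferase reporter in which exon 7 inclusion puts luciferase in frame. Cells were plated 10-12 h before compound addition, then incubated 30-36 h at 37C. ONE-Glo luminescence was read; sodium butyrate at 4.5 mM final served as control.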
# KinaseGlo FLuc: Counterscreen for Luciferase (Kinase-Glo TM) Inhibition | Kinase-Glo luciferase, ATP luminescence, 8 min | Luciferin 4-monooxygenase (Photuris pensylvanica), Q27757 | actives 0.28% (n = 200,000) | Potency, µM (titrated, usually from 38.3 µM), usual class: inhibitors; further: nearly all actives have a fitted effect of over 60% in size
#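 Compound is pinned into ATP-containing buffer (10 uM ATP, imidazole pH 7.2, 7 mM MgCl2). Kinase-Glo luciferase reagent is then added. Light output is recorded following an 8-min room-temperature incubation.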
# ELG1 genotoxic: qHTS screen for small molecules that induce genotoxicity in human embryonic kidney (HEK293T) cells expressing luciferase-tagged ELG1; HEK293T ELG1-luciferase reporter, luminescence, 16 h; Potency, µM (top dose mostly 46 µM), hits mostly activators; actives 1.3% (n = 330,000); AID 504466, 2011; further: nearly all actives have a fitted effect of over 60% in size
#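 ELG1-luciferase HEK293T cells, 2,000/well; compound pinned in; 16 hr, 37 °C, 5% CO2; ONE-Glo, 30 min RT; luminescence on CCD imager.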
# NPC1 prom act: qHTS Assay for NPC1 Promoter Activators; Huh7 NPC1 promoter luciferase reporter, 24 h; Potency, µM (series often up to 9.22 µM), most hits filed as activators; actives 2.4% (n = 320,000); further: nearly all actives have a fitted effect of over 60% in size
#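 Compounds in DMSO were transferred onto Huh7 NPC1-luciferase reporter cells pre-incubated 2 h; after 24 h at 37 °C, Amplite reagent was dispensed and luminescence recorded 10 min later.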
# Rab9 prom act: qHTS Assay for Rab9 Promoter Activators. Potency, µM (series often up to 9.22 µM), usual class: activators. actives 2.8% (n = 320,000). Huh7 Rab9 promoter-luciferase reporter, luminescence, 24 h; further: nearly all actives have a fitted effect of over 60% in size
#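 Stable Rab9-luc Huh7, 1500 cells/well, 2 h settle; cmpd in DMSO, 24 h, 37 °C/5% CO2; luciferase reagent 10 min RT; luminescence.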
# Numbers stand for hits; – = inactive; ? = inconclusive; · = no result shown; [ ] = dose if it differs, or a comment. The call rests on the fitted dose curve; in most records, active means well fitted curve in the direction sought with a large enough effect; inconclusive means small, poorly fitted or top-dose-only effect, or another doubt; inactive means no such curve, though single readings can be large; an effect the other way counts as inactive or inconclusive.
SMILES,FLuc counter,SMN2 splice up,KinaseGlo FLuc,ELG1 genotoxic,NPC1 prom act,Rab9 prom act
COc1cccc(Nc2nnc(SCC(=O)N(CC(C)C)CC(C)C)s2)c1,11µM,·,·,–,–,–
C[C@H]1Cc2c(-c3ccccc3)nc3c(c2CO1)CN(S(=O)(=O)c1ccc(C#N)cc1)CC3,·,–[9.22 µM],–[7.66 µM],·,·,·
O=C(Nc1cccc(Cl)c1)Nc1ccc2c(c1)OCO2,6.7µM,10µM,–,–,2.5µM,1.6µM
O=[N+]([O-])c1cc(/C=N/N2CCN(C3c4ccccc4-c4ccccc43)CC2)ccc1Cl,–,–,–,–,–,–
COc1ccc(/C=C2\CCC(C3CCCC3)C2=O)c(OC)c1OC (centres undefined),23.9µM,·,·,–,–,–[1.84 µM]
Cc1ccccc1-c1cc2c(nn1)-c1ccccc1C2=O,1.35µM,?,5.01µM,?,3.16µM,3.98µM
O=C(Nc1nc2ccccc2[nH]1)C1CCN(C(=O)c2ccc(F)cc2)CC1,–,·,·,–,–,–
COc1ccc(Br)cc1CNC(=O)c1cc(=O)[nH]c2ccc(S(=O)(=O)N3CCCCC3)cc12,–,·,·,·,·,·
Cc1ccc(N(CC(=O)N/N=C/c2cc(C)n(-c3ccccc3C)c2C)S(C)(=O)=O)cc1,17µM,–,–,–,–,–
CC(=O)Nc1ccc(NC(=O)c2cc(-c3cccs3)on2)cc1,–,·,·,·,·,·
Nc1cc(C(=O)O)c(N)c2c1C(=O)c1ccccc1C2=O,19µM,·,·,–,–,–
CCNC(=O)c1c(C)oc2ncn(C)c(=O)c12,–,·,·,·,·,·
O=S(=O)(Nc1ccc(-c2ccc(N3CCOCC3)nn2)cc1)c1ccc(Cl)c(Cl)c1,24µM,·,·,–,–,–
O=C(Nc1cccc(NC(=S)NC(=O)c2cccs2)c1)c1ccccc1,–,–,–,–,–,–
COc1ccc(NC(=O)Nc2cccnc2)cc1,17µM,–,–,–,–,–
COc1ccc(NC(=O)c2ccc(COc3ccc(C)cc3)o2)cc1,11µM,·,–,–,–,–
COc1ccc(-c2cc3ccc(O)c(CN4CCCCC4C)c3oc2=O)cc1OC (centres undefined),–,·,·,·,·,·
CC(C)Oc1ccc(C(=O)NNC(=O)c2ccccc2C(=O)O)cc1,21µM,–,–,–,–,–
COCCCNC(=O)c1sc2nc3n(c(=O)c2c1C)CCC3,–,·,·,·,·,·
O=C(Nc1nc(-c2ccc(Br)cc2)ns1)c1ccc(F)cc1,–,·,·,·,·,·
O=C(Nc1nc2ccccc2s1)c1ccccc1[N+](=O)[O-],17µM,·,·,?,?,?
O=S(=O)(Nc1nc2ccccc2nc1N1CCc2ccccc2C1)c1ccc(Br)cc1,15µM,?,–,?,–,–
COc1ccc(OC)c(C(=O)c2c(N)c(-c3nc(-c4ccc(C)c(C)c4)cs3)c3ccccn23)c1,–,–,·,·,·,·
O=C(N/N=C/c1ccccn1)c1cc(-c2cccc3ccccc23)n[nH]1,?,–,–,–,–,–
Cn1ccsc1=NC(=O)c1ccccc1F,–,–,–,–,–,–
SMILES,FLuc counter,SMN2 splice up,KinaseGlo FLuc,ELG1 genotoxic,NPC1 prom act,Rab9 prom act
COc1ccc(Br)cc1C1C(C(=O)Nc2ccc(C)cc2C)=C(C)Nc2ncnn21 (centres undefined),–,–,·,·,·,·
N=C1/C(=C\c2ccc(OC(=O)c3ccco3)cc2)C(=O)N=C2SC=NN12,15µM,?,–,–,–,–
Cc1ccc(C(=O)O/N=C(\N)c2cccnc2)cc1[N+](=O)[O-],12µM,?,–,?,–,–
COc1ccccc1N1CCN(C(=O)c2cc(-c3ccccc3)on2)CC1,–,·,·,–,–,–
CCc1noc(C)c1C(=O)NCCc1ccccc1,?,·,·,16µM,?,?
CCOc1ccc(N=Nc2c(C)[nH]n(-c3ccccc3)c2=O)cc1,?,·,·,–,–,–
c1coc(-c2nnc(-c3ccc4c(c3)OCO4)o2)c1,6.7µM,18µM,–,8.2µM,2µM,?
O=C(NCCNC(=O)c1ccccc1Br)c1ccccc1Br,–,·,·,–,–,–
CC(=O)Nc1c(C)nn(-c2ccccc2)c1N1CCC(C(=O)NCc2ccc(F)cc2)CC1,–,·,·,·,·,·
CCCN(CCC)c1nn2c(=O)c(C(=O)NCc3cccc(OC)c3)cnc2s1,–,·,·,·,·,·
CN[C@@H](c1ccncc1)[C@@H](NC)c1ccncc1,·,–[9.22 µM],–[7.66 µM],·,·,·
